# In the library only some 3.9% were active in any assay of this set; here they are far more common.
# Peg3 prom inh = Peg3 promoter activity inhibition | HeLa PEG-Prom luciferase reporter, luminescence, overnight | inhibition, % at 20 µM | hit rate 1.7% among 360,000;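 active means inhibition of at least 50% at 20 µM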
# CF NFkB inh = blocks PAF-induced NF-kB reporter in cystic fibrosis cells; hit rate 0.86% among 360,000; inhibition, % at 5 µM; AID 588850; KKLEB NF-kB-GFP reporter, GFP fluorescence overnight;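 active means at least 50% inhibition at 5 µM, scaled per plate between neutral and stimulator controls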;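 further: PAF is a Pseudomonas aeruginosa culture filtrate used as stimulus; plate controls were PAF-stimulated DMSO wells for no effect and unstimulated DMSO wells for full effect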
# HIF-2a block = blocks HIF-2a reporter activity; inhibition, % at 18.8 µM; hit rate 0.72% among 360,000; 786-0 RCC cells HIF-2a reporter, luciferase luminescence, overnight;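 active means inhibition of the luminescence signal of 40% or more relative to plate controls, in a single-dose primary screen at 18.75 µM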
# KKLEB tox = CF airway cell cytotoxicity counter-screen. AID 602141. activity change (cytotoxicity), % at 5 µM. hit rate 0.36% among 360,000. KKLEB CF airway cells viability, ATPlite luminescence, overnight; stronger effect = lower value; cells stimulated with P. aeruginosa culture filtrate;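 active means corrected activity change at or below -50% at 5 µM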
# TWEAK-Fn14 inh = blocks TWEAK-Fn14 interaction in a reporter cell assay; TWEAK-stimulated Fn14 reporter cells, luciferase luminescence, 8 h; inhibition, % at 10 µM; hit rate 2% among 360,000; in the data active means inhibition above about 50%
# TROY NFkB inh = blocks TROY-dependent signaling in reporter cells. Q293 LMP1-TROYcd NF-kB luciferase reporter, 4 h. inhibition, % at 10 µM. hit rate 0.98% among 360,000. AID 1347056;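 active means compounds whose plate-normalised and pattern-corrected inhibition of the luciferase reporter signal at the single screening dose is 50% or more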
# Active calls of the source: *; · = no result given.
SMILES,Peg3 prom inh,CF NFkB inh,HIF-2a block,KKLEB tox,TWEAK-Fn14 inh,TROY NFkB inh
COc1ccc([C@H]2[C@H]3C=CC[C@@H](C)[C@@H]3C(=O)N2Cc2ccccc2)cc1Cl,22.4,35.3,28.5,-11.4,-14.4,21.5
NC(=O)c1c(-c2ccc(Cl)cc2Cl)csc1NC(=O)Cc1ccccc1,-20.4,7.1,-21.0,-5.9,76.1*,19.8
Cc1csc(CN(C)C(=O)C2CCC(=O)N(Cc3ccc(Cl)cc3)C2)n1 (stereo unspecified),-2.7,-0.4,7.7,-0.1,8.8,7.9
Cc1ccc(-c2nc3cc(N)ccc3o2)cc1,-125.0,-14.1,-74.8,-9.4,69.9*,-12.0
CC(=O)NC(c1ccccc1)c1nc(-c2cc3ccccc3o2)cs1 (stereo unspecified),-62.1,-33.0,-213.0,13.3,3.9,-5.3
O=C(O)CC1(CC(=O)Nc2cc(F)ccc2Cl)CCCCC1,-10.9,3.1,11.0,-13.4,-8.5,-18.6
CCS(=O)c1ccccc1C(=O)OCC(=O)N1CCC(c2ccccc2)=N1 (stereo unspecified),-18.8,-19.6,-15.6,-3.2,-13.9,-0.1
CCOC(=O)c1ccc(NC(=O)COc2cc3oc(=O)c(CC(C)O)c(C)c3cc2Cl)cc1 (stereo unspecified),10.1,7.3,15.1,-5.7,6.0,17.6
O=C(OCC12CC3CC(CC(C3)C1)C2)c1ccc(NCc2cc(O)ccc2O)cc1,6.4,58.5*,81.0*,-42.2,103.3*,-5.7
Nc1c(S(=O)(=O)c2cccs2)c2nc3ccccc3nc2n1/N=C/c1cccc(O)c1,91.8*,-10.5,40.0*,10.2,80.9*,35.2
CC(C)COc1ccc(C(=O)N(Cc2ccco2)C2CCS(=O)(=O)C2)cc1 (stereo unspecified),7.7,-0.3,13.3,0.9,72.8*,·
O[C@H]1CN(CC2CCCCC2)[C@@H](c2ccc(Cl)cc2)C[C@@H]1n1cc(-c2ccc(F)cc2)nn1,34.6,32.6,-11.9,-0.7,50.2*,10.1
O=C(O)C1CC(=O)N(c2ccc(OCc3ccccc3Cl)cc2)C1 (stereo unspecified),8.0,4.1,28.2,-1.2,4.0,-30.5
COc1ccc(Nc2ccnc3ccccc23)cc1,-10.4,33.6,-35.3,-5.4,45.0,12.2
Cn1c(CN2CCCCC2)nc2cc(NC(=O)c3ccccc3Cl)ccc21,1.9,-1.0,-7.9,6.8,51.7*,22.0
[O-][n+]1c(/C=C/c2ccccc2)ccc2ccccc21,-204.7,7.6,-280.1,-5.7,66.3*,-42.9
O=S(=O)(Nc1ccccc1N1CCCCC1)c1ccccc1,18.9,-0.8,15.6,3.7,6.5,12.6
COCCNC(=O)C1(C)CCCN(Cc2ccc(-c3ccccc3)o2)C1 (stereo unspecified),17.0,3.8,9.1,7.1,-17.4,-5.5
CCCCNc1c(-c2ccc(OC)c(SC3CCCCC3)c2)nc2cnccn12,68.2*,20.9,-18.7,-14.2,9.9,6.4
O=C(CN1c2ccccc2Sc2ccccc21)NNC(=O)Nc1ccc(Cl)c(Cl)c1,24.5,1.6,-6.6,16.8,23.2,59.3*
Cc1sc(-n2c(C)cc(/C=C3\SC(=S)NC3=O)c2C)c(C#N)c1C,75.3*,-22.3,-127.1,-19.9,16.0,-9.8
COc1cc(OC)cc(C(=O)NC(=S)Nc2cc3oc4ccccc4c3cc2OC)c1,38.0,54.8*,6.3,-51.9*,-14.6,-6.3
Cc1ccnc(NC(=O)Nc2cccc(F)c2)c1,-118.2,-8.3,-74.0,13.1,65.9*,-19.0
COC1(OC)C(/C=C/c2ccc(Cl)cc2)C(C#N)(C#N)C1(OC)OC (stereo unspecified),62.9*,56.9*,13.3,-60.3*,77.4*,12.6
O=C(CSc1nnc2scc(-c3ccccc3)n12)Nc1nsc(-c2ccc(Cl)cc2)n1,10.0,9.9,-8.8,-5.3,53.9*,28.0
SMILES,Peg3 prom inh,CF NFkB inh,HIF-2a block,KKLEB tox,TWEAK-Fn14 inh,TROY NFkB inh
O=C(NCc1cccc(Cl)c1)c1ccc(S(=O)(=O)Nc2cccc(C(F)(F)F)c2)cc1,11.3,-2.1,23.8,-4.3,32.5,55.2*
COc1cccc(N(CC(=O)NC(C)(C)C)C(=O)C2CSC(=O)C2)c1 (stereo unspecified),-15.7,13.2,11.6,-11.8,4.4,7.5
O=C(CN(C(=O)CCC(=O)Nc1nccs1)c1ccc2c(c1)OCCO2)NCc1ccco1,-10.7,14.6,8.1,3.9,-1.0,1.3
COc1ccc(-c2sc(Nc3ccccc3)n[n+]2-c2ccccc2)cc1Br,-10.3,13.7,-175.4,3.1,-10.6,11.3
COc1ccc(N=C2NN=C(c3c(C)[nH]c4ccccc34)CS2)cc1,21.8,-2.0,-11.8,-6.5,9.7,2.2
O=C(O)c1ccc(-c2ccc(-c3ccccc3)cc2)s1,85.0*,2.5,69.7*,-2.8,42.7,-28.1
CCC(C)(C)NC(=O)CN(C(=O)CCC(=O)Nc1nccs1)c1ccc2c(c1)OCCO2,34.6,-2.1,21.5,-8.3,64.1*,52.4*
C(=C\c1sc(Nc2ccccc2)n[n+]1-c1ccccc1)/c1ccccc1,101.2*,-10.9,-99.6,0.1,-3.1,-50.9
CCOC(=O)c1sc2ncn(/N=C/c3cccnc3)c(=O)c2c1C,-26.8,-7.7,-1.7,1.0,-19.1,-22.7
CC(=O)c1ccc(S(=O)(=O)NCc2cccnc2)cc1,26.4,-10.4,12.4,7.2,3.5,2.1
Cc1cccc(Nc2c3c(nc4ncnn24)CCC3)c1,12.5,-14.9,22.8,8.9,-8.3,0.7
Nc1ccc2oc(-c3cccc4ccccc34)nc2c1,-25.8,-28.1,87.4*,0.4,-1.2,-11.5
Cc1ccc(O)c(-c2[nH]ncc2C(=O)c2ccc(Br)cc2)c1,20.3,12.7,18.1,8.2,16.5,65.0*
C[C@H](O)[C@@H]1C(=O)N2CCc3c([nH]c4ccccc34)[C@@H]2C[C@@H]1N(C)Cc1ccc2c(c1)OCO2,11.2,20.5,-16.1,-9.2,-15.1,-43.6
CCN1CC2([N+](=O)[O-])CC=C(OC)C([N+](=O)[O-])(C1)C2 (stereo unspecified),12.8,11.3,-3.0,-11.5,73.2*,-17.7
CC(C)c1cc(C(=O)N2CCN(C(c3ccccc3)c3ccccc3)CC2)no1,25.9,14.8,21.9,1.2,41.2,60.3*
CCc1nnc(NC(=O)CCC(=O)N2CCN(Cc3ccc(C)cc3C)CC2)s1,-10.8,-2.7,1.7,1.3,9.8,9.0
COc1ccc(Cc2nc(-c3ccncc3)no2)cc1,-81.0,-2.3,-84.5,-0.5,35.8,50.1*
CC(=O)c1cccc(NC(=S)Nc2cccc3ccccc23)c1,-98.0,-3.4,-146.1,-2.1,36.8,56.8*
COc1ccc(C)cc1Nc1n[n+](-c2ccccc2)c(-c2ccc(OC)c(OC)c2OC)s1,3.0,8.5,6.1,-5.9,-16.0,18.3
O=C(Nc1nnc(Cc2c[nH]c3ccccc23)s1)c1ccc(Cl)cc1Cl,-54.4,-16.4,-27.2,6.2,65.4*,-4.0

# Source: PubChem (Sanford-Burnham Center for Chemical Genomics)
